# Test results from paper PMC7819943, “Rice protein-binding microarrays: a tool to detect cis-acting elements near promoter regions in rice”.
# The full ranking holds about 35,000 sequences; the median of “fluorescence intensity (a.u.)” is about 10,000, and the highest 2% start at about 52,000. This is one part of a sample in which the highest values are shown more often than they occur.
# Target: T1, OsWOX13 (Oryza sativa, UniProt Q5QMM3 1-267)
# T1 sequence: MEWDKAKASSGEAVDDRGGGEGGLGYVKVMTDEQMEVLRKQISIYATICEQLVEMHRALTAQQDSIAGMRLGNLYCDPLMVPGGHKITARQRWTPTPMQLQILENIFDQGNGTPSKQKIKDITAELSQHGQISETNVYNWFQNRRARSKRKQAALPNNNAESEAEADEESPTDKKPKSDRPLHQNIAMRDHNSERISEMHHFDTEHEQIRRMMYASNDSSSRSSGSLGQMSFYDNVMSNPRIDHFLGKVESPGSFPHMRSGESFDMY
# Assay: protein-binding microarray (RPBM); PBS, 2% BSA, 51.3 ng/ul salmon testes DNA, 50 uM zinc acetate, 200 nM TF, 25 C, 1 h; high values mean tight binding
# Conditions: protein: recombinant; tags: N-terminal polyhistidine and DsRed monomer fusion (pET32a); label: CyDye5-dUTP incorporated in the synthesized complementary strand; 3' TTTTT single-stranded linker to array surface; dsDNA, one strand shown
# Procedure, shortened: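 Transcription factors were each fused at the N-terminus to a polyhistidine tag plus DsRed and expressed in E. coli BL21-CodonPlus before Ni–NTA purification. Binding to a double-stranded custom Agilent array was carried out with 200 nM protein at 25 °C for 1 h in PBS, 2% BSA, salmon testes DNA and 50 µM zinc acetate. The binding signal is per-feature fluorescence intensity, in arbitrary units, on an Axon 4000B scanner.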
row,Sequence,binding signal
1,AGCCTAATTAATTTGTCATTAGCAAATGTTTACTGTAGCACGGAGTCACCTAGTGCAG,57000 fluorescence intensity (a.u.)
2,CATCCAAATTGGCAAAGGCCGCCTCTTTCTTTAATTAACCCGGAGTCACCTAGTGCAG,14100 fluorescence intensity (a.u.)
3,GTACTTGATAGTTCAGTGATAAGGGGTGTGATTTCAACCCCGGAGTCACCTAGTGCAG,4490 fluorescence intensity (a.u.)
4,TTATTTAATTTAGAAAATTGGAGTTACCAGTTGTTCAGTTCGGAGTCACCTAGTGCAG,19500 fluorescence intensity (a.u.)
5,ACGTAATTATAATTTATTTTGTTATGAGTTGGTTTATCACCGGAGTCACCTAGTGCAG,62600 fluorescence intensity (a.u.)
6,ATAATTGAGTAGATAATCCTTGCAATAATCCGCTCAATAACGGAGTCACCTAGTGCAG,8180 fluorescence intensity (a.u.)
7,CGTGGTCTCTAATTTGTTTTGTTCGTTCTCCTTTCTTGTTCGGAGTCACCTAGTGCAG,4660 fluorescence intensity (a.u.)
8,TACACTGATTAGTGGATGATGATATAGTATCTTTGTATGTCGGAGTCACCTAGTGCAG,45600 fluorescence intensity (a.u.)
9,TTAGATTGGTTATAGATGAATTGGAGCTAGTAGTGGGTTGCGGAGTCACCTAGTGCAG,56200 fluorescence intensity (a.u.)
10,GGTAAATATAATAAATTATTGATCTAACAACTTGAAATTACGGAGTCACCTAGTGCAG,3460 fluorescence intensity (a.u.)
11,TTATGATATATTGATCGTAGGATTGGGATTGGGATCCTATCGGAGTCACCTAGTGCAG,15800 fluorescence intensity (a.u.)
12,CATGATAGATCAGGCAGAGAGCAGATCAGAGCAAGCATGTCGGAGTCACCTAGTGCAG,11800 fluorescence intensity (a.u.)
13,TTAATTGATCAATAATCACTGTTCCTTCTCAAGTAGTCAACGGAGTCACCTAGTGCAG,64600 fluorescence intensity (a.u.)
14,AGGTTGATTAACTGTTTCATGAATTTGGTATGTTTGCAGTCGGAGTCACCTAGTGCAG,53300 fluorescence intensity (a.u.)
15,TTCTGCTGCACCTAATTAATTAAATTTCCCCGCTATAATTCGGAGTCACCTAGTGCAG,11300 fluorescence intensity (a.u.)
16,GGCAATCAATCAACCAATCACCAGCTTACAATTCGGCCACCGGAGTCACCTAGTGCAG,59300 fluorescence intensity (a.u.)
17,GTTGCAGATTGAGAGCCAAAGACATTATCTTGATTCTATCCGGAGTCACCTAGTGCAG,13100 fluorescence intensity (a.u.)
18,GCTTACAATTAATGATTACCTTTTCATAAAGATTATTATTCGGAGTCACCTAGTGCAG,12400 fluorescence intensity (a.u.)
19,TCATGCAGTAATTAATCAGTGACAGTGAACCTTGTTAGTACGGAGTCACCTAGTGCAG,17400 fluorescence intensity (a.u.)
20,TCTGATTGGTACATGCTCACCTGGTTGGCTGGTTCTTCAGCGGAGTCACCTAGTGCAG,53800 fluorescence intensity (a.u.)
21,ATGGTTTGACTTGGATAAACTGGATTCTTAACTCAAACCTCGGAGTCACCTAGTGCAG,3410 fluorescence intensity (a.u.)
22,AAACAAATGATTTTATTCATTTACTCATTCATCATATCACCGGAGTCACCTAGTGCAG,10300 fluorescence intensity (a.u.)
23,CGCCCACTGAATTAATCAATCAGTAAAGCTGCCACCGTGCCGGAGTCACCTAGTGCAG,39100 fluorescence intensity (a.u.)
24,ACTTTAATTAGTCGTGATCAATCAATCAATCTGAATCTGTCGGAGTCACCTAGTGCAG,65100 fluorescence intensity (a.u.)

row,Sequence,binding signal
1,TACTCCTGTTGATAGGTATATTGATCTGAATCATCTGGTACGGAGTCACCTAGTGCAG,3790 fluorescence intensity (a.u.)
2,CAAATGAGCTAATACTTAATTAATAATGCGCTAATGGATCCGGAGTCACCTAGTGCAG,4340 fluorescence intensity (a.u.)
3,TAACCTTAATTAATTGATTAAATTACAAATATTCTAGCCCCGGAGTCACCTAGTGCAG,44000 fluorescence intensity (a.u.)
4,GTGATTGAAATGGATCCTGGTCGGAAATGAATCCTGGTCGCGGAGTCACCTAGTGCAG,43700 fluorescence intensity (a.u.)
5,ATGATTGATGTCTTTTATTTTCTTTGTACTAAGGAGCTTGCGGAGTCACCTAGTGCAG,62700 fluorescence intensity (a.u.)
6,GCGGATTGGTTGCCTGACCCTCCTCCTCCTCCTCCTCCTCCGGAGTCACCTAGTGCAG,8490 fluorescence intensity (a.u.)
7,ATGTTGATTGTCTAAAATCACAGATTTAGCACATTATCGACGGAGTCACCTAGTGCAG,29800 fluorescence intensity (a.u.)
8,TTGATTAGATGCGCTGTGTGGCTTCTTGTTCAGTGACAGGCGGAGTCACCTAGTGCAG,32400 fluorescence intensity (a.u.)
9,ACCCAGTAATTTCCAAATCTAAAGATAGGAGATTTTAGGACGGAGTCACCTAGTGCAG,6740 fluorescence intensity (a.u.)
10,TAATTTATTAATTTATTATTAGAGTATATATATTTCAAGACGGAGTCACCTAGTGCAG,6800 fluorescence intensity (a.u.)
11,GATAATTGAGGGATTATTTTATGGATATACTAGATCTGCACGGAGTCACCTAGTGCAG,52400 fluorescence intensity (a.u.)
12,CTTGTCTTATTTGATTGTTGCATTTACATTTATGCAATTTCGGAGTCACCTAGTGCAG,9350 fluorescence intensity (a.u.)
13,TTAACTGATTGATGCTCAAGTGGATTGATCGATTTTGTTGCGGAGTCACCTAGTGCAG,65500 fluorescence intensity (a.u.)
14,AGAATAATTATTTAAGTTAAGGTGTGTCACACCCCAATCCCGGAGTCACCTAGTGCAG,25100 fluorescence intensity (a.u.)
15,CTCCAATTCATCTATAATCAATCTAATAGCCAATTCATACCGGAGTCACCTAGTGCAG,5900 fluorescence intensity (a.u.)
16,GCTAATTAAATTAATAATTCATCTTAGGAATCACAGCGTCCGGAGTCACCTAGTGCAG,39000 fluorescence intensity (a.u.)
17,CTCTCGCTCGCCATGATTGATCGAGCTCCACCTGCCAATTCGGAGTCACCTAGTGCAG,12900 fluorescence intensity (a.u.)
18,TGTTAGATGATAAAACATGATTAATATTTTATGCGTGACTCGGAGTCACCTAGTGCAG,8120 fluorescence intensity (a.u.)
19,AATGGAGATTGGATCTGATTGGTTGTTGTTGCTTGAGGATCGGAGTCACCTAGTGCAG,62600 fluorescence intensity (a.u.)
20,AAGAAAATTTAAAACAATTGATTACATACTAAATTAATATCGGAGTCACCTAGTGCAG,9840 fluorescence intensity (a.u.)
21,TTATTAGATGATGATTATTTTGAGAAGGTTTCTTAGGATGCGGAGTCACCTAGTGCAG,12900 fluorescence intensity (a.u.)
22,TGATGAAGATGATGAGCATGTGATTGAGCTGTCTGATTGCCGGAGTCACCTAGTGCAG,33800 fluorescence intensity (a.u.)
23,GAGAACTCTAATGAATTAGATTATATTCATGCTTGTTGATCGGAGTCACCTAGTGCAG,5820 fluorescence intensity (a.u.)
24,TGATTTAATTAATTAATTAATGGCCTTGTTATTGGATGCTCGGAGTCACCTAGTGCAG,47100 fluorescence intensity (a.u.)
